The whole screen tested about 69,000 compounds, of which about 1,000 (1.4%) showed an effect of 50% or more. The sample holds strong results, similar compounds and a random draw of the others, so the mix is not that of the screen.
Tested on: Leishmania donovani
Test: Leishmania intramacrophage assay
Assay type: functional, organism-based
Set-up: scale not given: in the data most compounds retested in dose-response had high values

## CC(C)CCc1nc(CNCC2CN(C)CCO2)cs1 (stereo unspecified)
30 µM
  Percent Effect: 42.41%

## CCN1C(=O)C2(CCOCC2)c2cc(NC(=O)c3cc(C)n[nH]3)ccc21
30.3 µM, […]
  Percent Effect: 7.521%

## Cc1nonc1CC(=O)N1CCC2(CCCN(C3CCOCC3)C2=O)C1 (stereo unspecified)
30.3 µM, […]
  Percent Effect: 40.04%

## O=C(c1c[nH]nn1)N1CCCC1C1CCCCC1 (stereo unspecified)
30.3 µM, […]
  Percent Effect: 34.69%

## Cc1cc(C)n(C2CCN(S(=O)(=O)N3CCOCC3)CC2)n1
30.3 µM, […]
  Percent Effect: -18.5%

## CN(C)C(CNC(=O)c1cccc(-n2cnnn2)c1)c1ccccc1Cl (stereo unspecified)
30 µM, 30.03 µM
  Percent Effect: -12.85%

## CN(C)C(CNC(=O)c1ccc(-n2cnnn2)cc1)c1ccccc1Cl (stereo unspecified)
30.3 µM, […]
  Percent Effect: 52.55%

## O=C(NCC(O)c1ccccc1Cl)c1cccc(-n2cnnn2)c1 (stereo unspecified)
30 µM, 30.03 µM
  Percent Effect: 18.08%

## Cc1ncc(CNCC(C)O)c2cc(C(=O)c3ccc(Br)cc3)oc12.Cl (stereo unspecified)
30.3 µM, […]
  Percent Effect: 46.85%

## Cc1ncc(CNCCO)c2cc(C(=O)c3ccc(Br)cc3)oc12.Cl
30.3 µM, […]
  Percent Effect: 52.55%

## Cc1ncc(CNC(C)(C)CO)c2cc(C(=O)c3ccc(Br)cc3)oc12
30.3 µM, […]
  Percent Effect: 44.76%

## CCn1nc(C)c2ncnc(NCCn3cccn3)c21
30.3 µM, […]
  Percent Effect: -8.829%

## N#Cc1ccc(N2CCC3(CC2)COCCN3Cc2cccnc2)cc1.O=C(O)C(F)(F)F
30.3 µM, […]
  Percent Effect: -0.3912%

## CC1(C)CC(N2Cc3nc(N)ncc3C2=O)CC(C)(C)N1
30 µM, 30.03 µM
  Percent Effect: 0.1811%

## CNc1ncc2c(n1)CN(C1CCCC1)C2=O
30.3 µM, […]
  Percent Effect: -21.11%

## CNc1ncc2c(n1)CN(C1CC(C)(C)NC(C)(C)C1)C2=O
30.3 µM, […]
  Percent Effect: 57.04%

## CCc1nsc(NC2CC(=O)N(C3CC3)C2)n1 (stereo unspecified)
30.3 µM, […]
  Percent Effect: 25.34%

## Cc1ccc(-c2[nH]c3ccccc3c2C(=O)O)c(C)c1
30.3 µM, […]
  Percent Effect: 12.49%

## COCCN1CCC(CNC(=O)Nc2ccc(F)c(Cl)c2)C1 (stereo unspecified)
30.3 µM, […]
  Percent Effect: 9.001%

## COCCN1CCC(CNC(=O)Nc2ccc(SC(F)(F)F)cc2)C1 (stereo unspecified)
30.3 µM, […]
  Percent Effect: 43.78%

## COCCN1CCC(CNC(=O)Nc2ccc(-c3ccccc3)cc2)C1 (stereo unspecified)
30.3 µM, […]
  Percent Effect: 93.25%

## Cc1cccc(CN2CCC3(CC(C(=O)NCC(C)C)=NO3)C2)c1 (stereo unspecified)
30.3 µM, […]
  Percent Effect: 14.53%

## CN(Cc1ccc([S+](C)[O-])cc1)c1ccc(Br)cn1 (stereo unspecified)
30.3 µM, […]
  Percent Effect: 20.24%

## CN(Cc1ccc([S+](C)[O-])cc1)c1ccc(C(F)(F)F)cn1 (stereo unspecified)
30.3 µM, […]
  Percent Effect: 54.49%

## CN(Cc1ccccc1)c1ccc(C(F)(F)F)cn1
30.3 µM, […]
  Percent Effect: 14.63%

## Cn1ccnc1CN1CCCN(C(=O)CC(C2CC2)C2CC2)CC1
30 µM
  Percent Effect: 10.73%

## Cn1nc(C(=O)NCc2ccccn2)c2c1CCS(=O)(=O)C2
30 µM, 30.03 µM
  Percent Effect: -1.622%

## Cn1nc(C(=O)NCc2cccs2)c2c1CCS(=O)(=O)C2
30.3 µM, […]
  Percent Effect: 62.35%

## Cc1ncc(CNC(=O)c2nn(C)c3c2CS(=O)(=O)CC3)s1
30 µM, 30.03 µM
  Percent Effect: 17.47%

## CN1C(=O)CCCC12CCCN(Cc1cccs1)C2.O=C(O)C(F)(F)F (stereo unspecified)
30.3 µM, […]
  Percent Effect: 13.27%

## OC(COCc1ccccc1F)CN1CCC(Cn2cccn2)CC1 (stereo unspecified)
30.3 µM, […]
  Percent Effect: 8.392%

## Cc1ccc(CN2C[C@@H]3CN(C(=O)c4cccn4C)C[C@@H]3C2)cc1.O=C(O)C(F)(F)F
30.3 µM, […]
  Percent Effect: -2.2%

## Cc1noc(C)c1CNc1c(N2CCCC2)cccc1N1CCCC1
30.3 µM, […]
  Percent Effect: 97.2%

## COc1ccccc1N1CCC(NCc2c(C)noc2C)C1 (stereo unspecified)
30.3 µM, […]
  Percent Effect: 7.918%

## Cc1noc(CNc2c(N3CCCC3)cccc2N2CCCC2)n1
30.3 µM, […]
  Percent Effect: 45.54%

## Cc1cc(CN2CCC(N(C)Cc3noc(C4CC4)n3)C2)on1 (stereo unspecified)
30 µM
  Percent Effect: 11.66%

## O=C(c1ccncc1)N1CCCn2c(CN3CCCCC3)nnc2C1
30 µM, 30.03 µM
  Percent Effect: -1.304%

## CN1CC(c2cc(O)nc(NCc3ccccc3Cl)n2)CC1=O (stereo unspecified)
30.3 µM, […]
  Percent Effect: 7.659%

## CCN1CCCC(O)(c2nc(C)c(CCOc3ccccc3Cl)s2)CC1 (stereo unspecified)
30.3 µM, […]
  Percent Effect: 29.58%

## Cc1nc(C2(O)CCCNCC2)sc1CCOc1ccccc1Cl.Cl (stereo unspecified)
30.3 µM, […]
  Percent Effect: 22.61%

## Cc1nc(C2(O)CCCNCC2)sc1CCOc1ccccc1F.Cl (stereo unspecified)
30.3 µM, […]
  Percent Effect: 57.78%

## Cc1ncc(C(=O)NCCOc2ccccc2F)c(C)n1
30.3 µM, […]
  Percent Effect: 48.08%

## CCN1CCCC(O)(c2nc(C)c(CCOc3ccccc3F)s2)CC1 (stereo unspecified)
30.3 µM, […]
  Percent Effect: 7.204%

## CC/N=c1/c(NC(=O)C2CC2)c(O)oc2ccccc12
30.3 µM, […]
  Percent Effect: -64.73%

## CNC(=O)C(C)(C)CNC(=O)Nc1ccc(C)cn1
30.3 µM, […]
  Percent Effect: -4.041%

## CN1CCC(N2CCC(C(=O)N(C)C)CC2)CC1.O=C(O)C(F)(F)F.O=C(O)C(F)(F)F
30.3 µM, […]
  Percent Effect: 15.52%

## Cc1cc(C(=O)NCc2ccnc(N3CCN(C)CC3)c2)no1
30 µM
  Percent Effect: 35.55%

## COCCCn1ccnc1-c1cnc(OC)nc1
30 µM, 30.03 µM
  Percent Effect: 27.45%

## COc1ncc(-c2nccn2C(C)CCn2cccn2)cn1 (stereo unspecified)
30.3 µM, […]
  Percent Effect: 51.46%

## COc1cc(-c2nccn2C(C)CCn2cccn2)cc2c1OCO2 (stereo unspecified)
30.3 µM, […]
  Percent Effect: 30.8%

## CCOCCNC(=O)c1cccnc1Sc1cc(OC)ccc1OC
30.3 µM, […]
  Percent Effect: 14.43%

## Cc1ccc(CNC(=O)CNCC2CCN(CCO)CC2)s1
30.3 µM, […]
  Percent Effect: 12.94%

## CC(NC1CCN(CCS(C)(=O)=O)CC1)c1ccc(Cl)cc1 (stereo unspecified)
30 µM, 30.03 µM
  Percent Effect: 14.89%

## CC(NCC1CCN(CCO)CC1)c1ccc(Cl)cc1 (stereo unspecified)
30.3 µM, […]
  Percent Effect: 77.33%

## CC(NCC1CCN(CCO)CC1)c1cccc(Cl)c1 (stereo unspecified)
30.3 µM, […]
  Percent Effect: 73.65%

## CC(NCC1CCN(CCO)CC1)c1ccc(F)c(Cl)c1 (stereo unspecified)
30.3 µM, […]
  Percent Effect: 55.27%

## CC(NCC1CCN(CCO)CC1)c1ccc(C(F)(F)F)cc1 (stereo unspecified)
30.3 µM, […]
  Percent Effect: 77.37%

## CN(CC1CCN(CCO)CC1)CC(O)c1ccc(F)c(F)c1 (stereo unspecified)
30.3 µM, […]
  Percent Effect: 32.26%

## COc1ccc(CNCC2CCN(CCO)CC2)cc1F
30.3 µM, […]
  Percent Effect: 13.13%

## OCCN1CCN(CC(O)c2ccc(C(F)(F)F)cc2)CC1 (stereo unspecified)
30.3 µM, […]
  Percent Effect: 28.06%

## COC1CCN(CCNC(=O)NC(C)c2cccc(Cl)c2)CC1 (stereo unspecified)
30.3 µM, […]
  Percent Effect: 6.711%

## CC(NCC1CCN(CCO)CC1)c1cccnc1 (stereo unspecified)
30.3 µM, […]
  Percent Effect: 10.64%

## CC(NCC1CCN(CCO)CC1)c1ccc(OC(F)(F)F)cc1 (stereo unspecified)
30.3 µM, […]
  Percent Effect: 36.61%

## O=C(O)C(F)(F)F.O=S(=O)(C1CC1)N1CCOCC2(CCN(c3ccccn3)C2)C1 (stereo unspecified)
30 µM, 30.03 µM
  Percent Effect: -13.08%

## CC(C)N(C)Cc1nnn2c1CN(Cc1cccnc1)CCC2.O=C(O)C(F)(F)F.O=C(O)C(F)(F)F.O=C(O)C(F)(F)F
30.3 µM, […]
  Percent Effect: -19.03%

## FC(F)(F)c1cc(C2CCNCC2)nc(-c2ccsc2)n1
30.3 µM, […]
  Percent Effect: 3.687%
